This note sets out measurements from PubChem BioAssay AID2110 (National Center for Advancing Translational Sciences (NCATS), 2009).

Molecules are shown by their SMILES. Inconclusive results are not listed. A call without a number means that no potency is given here. Calls of active or inactive are those of the source. The call rests on the fitted dose curve; in most records, active means well fitted curve in either direction with a large enough effect; inconclusive means small, poorly fitted or top-dose-only effect; inactive means no such curve, though single readings can be large or run the other way.

The test concerns the target Lysosomal alpha-glucosidase (Homo sapiens) (UniProt P10253). In words: Confirmation of Inhibitors and Activators of Purified Human alpha-Glucosidase Using an Alternate Red Fluorescent Susbtrate. The text has this: NIH Chemical Genomics Center [NCGC]
NIH Molecular Libraries Probe Production centers Network [MLPCN]
Assay Submitter (PI): Wei Zheng
Alpha-glucosidase is responsible for hydrolysis of terminal, non-reducing 1,4-linked alpha-D-glucose residues with release of alpha-D-glucose. It is a lysosomal hydrolase that is required for the degradation of a small percentage (1-3%) of cellular glycogen in human. Deficiency of this enzyme results in glycogen-storage disease type II (GSDII), also referred to as Pompe disease, an autosomal recessive disorder. Structurally normal glycogen is accumulated in lysosomes and cytoplasm in affected patients, primarily in muscle tissues. Excessive glycogen storage within lysosomes may interrupt normal functioning of other organelles and leads to cellular injury. […]
This is a fluorogenic enzyme assay with resorufin-alpha-D-pyranoside as the substrate and recombinant human alpha-glucosidase as the enzyme preparation. Upon the hydrolysis of this fluorogenic substrate, the resulting product, resorufin, can be excited at 573 nm and emits at 610 nm which can be detected by a standard fluorescence plate reader. […] The AC50 values were determined from concentration-response data modeled with the standard Hill equation. […]
(6) Detect the assay plate in a ViewLux plate reader (PerkinElmer) with Ex=365 nm and Em=440nm. […]

In the case of `CC[C@@]1(O)C(=O)OCc2c1cc1n(c2=O)Cc2cc3ccccc3nc2-1`, the Potency entry was “inactive”.
On to `Cc1c2ccncc2c(C)c2c1[nH]c1ccccc12`, for which the Potency was 35.5 µM (active).
